Measured values: ChEMBL document CHEMBL2218924, “A broad activity screen in support of a chemogenomic map for kinase signalling research and drug discovery” (Biochem J, 2013)

Legend:
[1] = target: Tyrosine-protein kinase Fer (Homo sapiens) (UniProt P16591); settings: at 10 µM
[2] = target: Tyrosine-protein kinase Fes/Fps (Homo sapiens) (UniProt P07332); settings: at 1 µM
[3] = target: Tyrosine-protein kinase Fes/Fps (Homo sapiens) (UniProt P07332); settings: at 10 µM
[4] = target: Tyrosine-protein kinase Fgr (Homo sapiens) (UniProt P09769); settings: at 1 µM
[5] = target: Tyrosine-protein kinase Fgr (Homo sapiens) (UniProt P09769); settings: at 10 µM
[6] = target: Vascular endothelial growth factor receptor 1 (Homo sapiens) (UniProt P17948); settings: at 1 µM
[7] = target: Vascular endothelial growth factor receptor 1 (Homo sapiens) (UniProt P17948); settings: at 10 µM
[8] = target: Receptor-type tyrosine-protein kinase FLT3 (Homo sapiens) (UniProt P36888); settings: at 1 µM
[9] = target: Receptor-type tyrosine-protein kinase FLT3 (Homo sapiens) (UniProt P36888); settings: at 10 µM
[10] = target: Vascular endothelial growth factor receptor 3 (Homo sapiens) (UniProt P35916); settings: at 1 µM
Sequence of Vascular endothelial growth factor receptor 3 (Homo sapiens) (P35916 whole entry): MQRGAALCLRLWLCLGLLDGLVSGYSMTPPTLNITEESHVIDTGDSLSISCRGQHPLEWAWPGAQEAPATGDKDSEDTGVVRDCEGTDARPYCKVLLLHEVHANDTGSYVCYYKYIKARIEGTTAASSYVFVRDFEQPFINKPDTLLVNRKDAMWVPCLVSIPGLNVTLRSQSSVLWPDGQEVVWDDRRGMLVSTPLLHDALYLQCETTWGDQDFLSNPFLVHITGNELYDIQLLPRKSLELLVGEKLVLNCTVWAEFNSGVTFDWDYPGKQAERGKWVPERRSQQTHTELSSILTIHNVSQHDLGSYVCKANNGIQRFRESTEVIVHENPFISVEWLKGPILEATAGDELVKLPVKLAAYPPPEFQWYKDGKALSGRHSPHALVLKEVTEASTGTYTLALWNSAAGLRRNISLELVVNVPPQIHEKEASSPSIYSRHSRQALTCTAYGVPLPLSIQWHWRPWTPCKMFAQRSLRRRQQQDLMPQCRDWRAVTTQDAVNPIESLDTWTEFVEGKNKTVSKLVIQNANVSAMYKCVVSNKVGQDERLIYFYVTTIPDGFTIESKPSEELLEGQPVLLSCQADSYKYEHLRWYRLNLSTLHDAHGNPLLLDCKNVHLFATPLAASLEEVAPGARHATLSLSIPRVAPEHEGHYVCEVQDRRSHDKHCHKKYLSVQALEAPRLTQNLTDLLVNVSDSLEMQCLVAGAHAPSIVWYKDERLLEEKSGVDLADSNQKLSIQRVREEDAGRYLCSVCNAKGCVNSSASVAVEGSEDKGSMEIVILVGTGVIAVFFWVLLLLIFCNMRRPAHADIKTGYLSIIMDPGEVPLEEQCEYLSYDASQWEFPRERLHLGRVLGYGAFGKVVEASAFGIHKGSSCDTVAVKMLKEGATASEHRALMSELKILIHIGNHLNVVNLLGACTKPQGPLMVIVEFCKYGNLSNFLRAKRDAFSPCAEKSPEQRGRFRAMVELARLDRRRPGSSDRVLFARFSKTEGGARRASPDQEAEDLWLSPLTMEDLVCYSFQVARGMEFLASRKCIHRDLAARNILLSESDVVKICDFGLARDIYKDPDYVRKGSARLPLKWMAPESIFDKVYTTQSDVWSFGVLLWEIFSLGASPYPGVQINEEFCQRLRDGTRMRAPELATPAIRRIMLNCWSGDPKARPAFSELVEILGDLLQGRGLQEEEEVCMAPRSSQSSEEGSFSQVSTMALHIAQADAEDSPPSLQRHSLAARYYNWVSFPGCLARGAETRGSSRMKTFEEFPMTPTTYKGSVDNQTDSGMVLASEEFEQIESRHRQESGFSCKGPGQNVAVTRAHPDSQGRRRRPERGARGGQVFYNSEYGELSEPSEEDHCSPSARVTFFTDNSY

Sequence of Tyrosine-protein kinase Fer (Homo sapiens) (P16591 whole entry, looked up): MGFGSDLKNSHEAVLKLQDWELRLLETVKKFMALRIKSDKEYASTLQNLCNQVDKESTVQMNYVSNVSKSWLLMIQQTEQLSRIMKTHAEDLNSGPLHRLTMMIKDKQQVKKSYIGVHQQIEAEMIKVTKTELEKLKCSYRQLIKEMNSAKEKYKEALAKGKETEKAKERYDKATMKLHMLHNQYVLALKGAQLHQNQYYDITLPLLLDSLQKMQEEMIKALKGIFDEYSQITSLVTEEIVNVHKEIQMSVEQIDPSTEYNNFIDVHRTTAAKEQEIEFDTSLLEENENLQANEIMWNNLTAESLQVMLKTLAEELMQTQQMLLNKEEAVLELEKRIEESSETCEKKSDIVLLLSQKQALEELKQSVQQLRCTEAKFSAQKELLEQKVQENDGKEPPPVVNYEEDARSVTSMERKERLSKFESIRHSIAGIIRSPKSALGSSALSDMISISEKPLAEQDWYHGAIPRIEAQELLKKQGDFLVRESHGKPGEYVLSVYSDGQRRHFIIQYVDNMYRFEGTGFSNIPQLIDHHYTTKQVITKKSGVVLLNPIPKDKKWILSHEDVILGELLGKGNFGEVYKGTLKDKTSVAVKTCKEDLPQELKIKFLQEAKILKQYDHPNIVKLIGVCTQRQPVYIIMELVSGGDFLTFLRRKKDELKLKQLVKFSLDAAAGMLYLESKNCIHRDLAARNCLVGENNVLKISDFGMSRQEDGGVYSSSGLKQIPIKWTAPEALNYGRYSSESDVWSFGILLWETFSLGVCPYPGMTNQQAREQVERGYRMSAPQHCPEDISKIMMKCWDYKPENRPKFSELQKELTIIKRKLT
Sequence of Vascular endothelial growth factor receptor 1 (Homo sapiens) (P17948 whole entry): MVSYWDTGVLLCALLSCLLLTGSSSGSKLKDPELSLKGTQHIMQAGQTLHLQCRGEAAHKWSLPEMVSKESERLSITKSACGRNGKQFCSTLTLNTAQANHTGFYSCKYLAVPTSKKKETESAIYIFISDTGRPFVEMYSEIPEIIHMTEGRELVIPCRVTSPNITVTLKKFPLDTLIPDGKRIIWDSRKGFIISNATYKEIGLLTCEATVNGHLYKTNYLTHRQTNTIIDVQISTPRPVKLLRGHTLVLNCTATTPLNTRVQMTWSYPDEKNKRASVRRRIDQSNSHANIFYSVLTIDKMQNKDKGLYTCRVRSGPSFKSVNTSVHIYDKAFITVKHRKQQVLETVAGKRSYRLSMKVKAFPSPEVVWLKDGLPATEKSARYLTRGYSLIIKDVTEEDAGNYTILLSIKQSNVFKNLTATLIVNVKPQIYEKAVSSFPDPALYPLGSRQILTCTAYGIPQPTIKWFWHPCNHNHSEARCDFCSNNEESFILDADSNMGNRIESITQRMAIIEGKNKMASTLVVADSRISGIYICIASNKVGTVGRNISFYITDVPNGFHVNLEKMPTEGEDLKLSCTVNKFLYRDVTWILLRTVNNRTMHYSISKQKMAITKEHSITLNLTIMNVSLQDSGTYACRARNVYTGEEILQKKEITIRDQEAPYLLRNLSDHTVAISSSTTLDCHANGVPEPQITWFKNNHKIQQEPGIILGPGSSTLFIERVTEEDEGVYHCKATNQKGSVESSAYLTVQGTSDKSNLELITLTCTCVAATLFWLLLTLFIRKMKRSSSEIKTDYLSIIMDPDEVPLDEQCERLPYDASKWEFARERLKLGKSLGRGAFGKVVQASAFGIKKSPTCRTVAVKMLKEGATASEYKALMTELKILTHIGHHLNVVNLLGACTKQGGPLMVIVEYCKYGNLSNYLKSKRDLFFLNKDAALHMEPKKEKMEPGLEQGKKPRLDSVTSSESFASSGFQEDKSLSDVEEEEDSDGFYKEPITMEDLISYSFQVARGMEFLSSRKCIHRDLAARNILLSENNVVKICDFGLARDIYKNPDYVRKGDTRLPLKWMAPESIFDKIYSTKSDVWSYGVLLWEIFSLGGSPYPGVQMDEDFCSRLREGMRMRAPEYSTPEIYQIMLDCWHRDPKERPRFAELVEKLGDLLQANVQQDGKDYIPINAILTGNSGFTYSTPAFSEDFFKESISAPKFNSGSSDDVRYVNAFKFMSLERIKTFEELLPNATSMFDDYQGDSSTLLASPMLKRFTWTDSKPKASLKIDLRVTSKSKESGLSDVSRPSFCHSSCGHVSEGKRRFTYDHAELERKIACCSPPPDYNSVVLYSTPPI
Sequence of Tyrosine-protein kinase Fgr (Homo sapiens) (P09769 2-529 limits assumed): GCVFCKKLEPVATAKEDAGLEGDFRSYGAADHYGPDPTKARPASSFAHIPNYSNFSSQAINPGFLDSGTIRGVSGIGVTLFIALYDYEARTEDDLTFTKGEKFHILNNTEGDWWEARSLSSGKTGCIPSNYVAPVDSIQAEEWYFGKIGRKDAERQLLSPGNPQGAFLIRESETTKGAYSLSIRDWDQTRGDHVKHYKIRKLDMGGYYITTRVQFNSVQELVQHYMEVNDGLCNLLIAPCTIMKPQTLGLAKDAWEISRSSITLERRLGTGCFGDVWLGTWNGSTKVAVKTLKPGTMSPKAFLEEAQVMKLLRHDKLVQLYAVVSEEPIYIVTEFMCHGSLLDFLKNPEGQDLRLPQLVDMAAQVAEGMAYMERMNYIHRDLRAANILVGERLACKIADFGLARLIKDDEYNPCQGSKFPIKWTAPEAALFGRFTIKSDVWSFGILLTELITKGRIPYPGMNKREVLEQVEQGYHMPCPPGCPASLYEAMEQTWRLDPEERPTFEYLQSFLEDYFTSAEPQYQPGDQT
Sequence of Receptor-type tyrosine-protein kinase FLT3 (Homo sapiens) (P36888 whole entry): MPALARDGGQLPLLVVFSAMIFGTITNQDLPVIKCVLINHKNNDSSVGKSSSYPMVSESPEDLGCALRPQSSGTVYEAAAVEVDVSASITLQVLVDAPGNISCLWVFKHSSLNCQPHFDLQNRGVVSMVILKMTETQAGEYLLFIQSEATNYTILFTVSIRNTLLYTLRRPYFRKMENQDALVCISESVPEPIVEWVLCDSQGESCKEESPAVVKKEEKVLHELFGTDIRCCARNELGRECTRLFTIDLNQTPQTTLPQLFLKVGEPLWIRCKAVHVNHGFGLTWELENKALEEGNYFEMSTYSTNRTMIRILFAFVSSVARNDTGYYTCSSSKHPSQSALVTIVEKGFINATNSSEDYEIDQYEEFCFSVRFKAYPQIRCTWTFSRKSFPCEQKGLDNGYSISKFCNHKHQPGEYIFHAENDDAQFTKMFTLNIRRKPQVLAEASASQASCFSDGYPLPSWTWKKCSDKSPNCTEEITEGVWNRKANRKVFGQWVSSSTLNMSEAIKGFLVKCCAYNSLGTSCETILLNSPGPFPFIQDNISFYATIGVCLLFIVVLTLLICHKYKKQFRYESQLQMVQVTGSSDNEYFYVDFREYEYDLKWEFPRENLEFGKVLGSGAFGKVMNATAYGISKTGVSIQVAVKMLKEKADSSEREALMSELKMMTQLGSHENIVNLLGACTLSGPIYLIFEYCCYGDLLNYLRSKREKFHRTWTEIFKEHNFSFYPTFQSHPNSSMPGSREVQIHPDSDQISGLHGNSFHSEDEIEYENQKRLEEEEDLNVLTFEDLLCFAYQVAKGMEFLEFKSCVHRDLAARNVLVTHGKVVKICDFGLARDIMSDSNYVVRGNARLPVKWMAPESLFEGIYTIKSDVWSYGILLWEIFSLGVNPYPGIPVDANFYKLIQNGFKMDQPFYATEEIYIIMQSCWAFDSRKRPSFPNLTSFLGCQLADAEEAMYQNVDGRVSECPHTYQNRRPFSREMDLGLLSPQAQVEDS

SMILES	residual activity [1] [%]	residual activity [2] [%]	residual activity [3] [%]	residual activity [4] [%]	residual activity [5] [%]	residual activity [6] [%]	residual activity [7] [%]	residual activity [8] [%]	residual activity [9] [%]	residual activity [10] [%]
CO[C@H]1C[C@@H]2CC[C@@H](C)[C@@](O)(O2)C(=O)C(=O)N2CCCC[C@H]2C(=O)O[C@H]([C@H](C)C[C@@H]2CC[C@@H](O)[C@H](OC)C2)CC(=O)[C@H](C)/C=C(\C)[C@@H](O)[C@@H](OC)C(=O)[C@H](C)C[C@H](C)/C=C/C=C/C=C/1C	95	106	84	98	99	88	96	100	96	99
O=C(O)c1ccc2c3c1cccc3c(=O)n1c3ccccc3nc21	5	98	71	97	87	92	81	50	22	74
CC[n+]1c(/C=C/N(C)c2ccccc2)n(-c2ccccc2)c2ccc(-c3nc4ccccc4s3)cc21	59	121	105	98	88	105	83	77	26	89
CCC(=O)Nc1ccc2ncnc(Nc3cccc(Br)c3)c2c1	91	115	78	102	76	86	83	120	107	85
COc1ccc(CNc2nc(N(CCO)CCO)nc3c2ncn3C(C)C)cc1	86	62	23	77	85	88	55	85	74	62
Cc1nc(-c2ccccc2)c(-c2ccncc2)o1	105	108	120	95	92	89	60	69	28	-1
Cn1cc(/C=C2\C(=O)Nc3ccc(S(N)(=O)=O)cc32)c2ccccc21	9	40	15	9	10	22	9	1	-1	11
CC(C)n1cnc2/c(=N/c3cccc(Cl)c3)nc(NCCO)[nH]c21	47	58	12	48	12	68	30	20	1	42
CC(C)n1cnc2c(NCc3ccccc3)nc(NCCCO)nc21	103	94	51	103	103	94	87	89	78	87
Nc1n[nH]c2nnc(-c3c(-c4ccccc4)nn4ccccc34)cc12	66	85	86	86	50	71	23	72	22	76
CCN(CC)C(=O)c1ccc(Nc2nc(OCC3CCCCC3)c3nc[nH]c3n2)cc1	6	61	9	55	7	33	2	5	1	0
O=C1Nc2cc(Br)ccc2/C1=C1/Nc2ccccc2/C1=N\O	45	79	100	1	2	-1	1	1	1	1
O=C1c2ccccc2-[n+]2ccc3c([nH]c4ccccc43)c21	90	89	88	92	85	79	67	87	52	76
Cc1nc2cc3nc(-c4cccs4)cnc3cc2n1C	105	134	88	109	69	40	3	15	1	24
Cc1cc(Nc2nc(-c3ccccc3)nc3ccccc23)n[nH]1	6	58	21	18	2	0	1	2	1	0
Oc1ccc(Nc2nc(-c3ccc(Cl)cc3)cs2)cc1	100	106	95	96	93	99	77	70	56	45
